In PubChem BioAssay (NCATS) one finds Potency and Z-AUC data, which are given here for 14 compounds.

A short description of the assay: qHTS drug screen for cell cycle checkpoint inhibitors in PARPi-resistant BRCA-mutant ovarian cancer cell lines. (AID 1963452). Conditions: PEO1/OlaR viability, CellTiter-Glo luminescence, 96 h; for Z-AUC: stronger effect = lower value. From the text: Women's Malignancies Branch, Center for Cancer Research (CCR),
National Cancer Institute (NCI), National Institutes of Health (NIH), Bethesda, MD
Poly (ADP-ribose) polymerase inhibitors (PARPis) have changed the treatment paradigm in breast cancer gene (BRCA) - mutant high-grade serous ovarian carcinoma (HGSC). However, most patients eventually develop resistance to PARPis, highlighting an unmet need for improved therapeutic strategies. Using high-throughput drug screens, we identified ataxia telangiectasia and rad3-related protein/checkpoint kinase 1 (CHK1) pathway inhibitors as cytotoxic and further validated the activity of the CHK1 inhibitor (CHK1i) prexasertib in PARPi-sensitive and -resistant BRCA-mutant HGSC cells and xenograft mouse models. CHK1i monotherapy induced DNA damage, apoptosis, and tumor size reduction. We then conducted a phase 2 study (NCT02203513) of prexasertib in patients with BRCA-mutant HGSC. The treatment was well tolerated but yielded an objective response rate of 6% (1 of 17; one partial response) in patients with previous PARPi treatment. […] BRCA reversion mutation in previously PARPi-treated BRCA-mutant patients was not associated with resistance to CHK1i.
Among others, 1082 oncology drugs, both approved and investigational, were prioritized based on their status in clinical trial development. […] Drugs with average Z-AUC values less than -1.0 in all three cell lines were classified as "hits" resulting in 151 oncology drug hits. The screen also confirmed cross-resistance between olaparib and other PARPis (rucaparib, niraparib, and talazoparib) in PARPi-resistant PEO1/OlaR and PEO4.
[1] G. L. Lin, K. M. Wilson, M. Ceribelli, B. Z. Stanton, P. J. Woo, S. Kreimer, E. Y. Qin, X. Zhang, J. Lennon, S. Nagaraja, P. J. Morris, M. Quezada, S. M. Gillespie, D. Y. Duveau, A. M. Michalowski, P. Shinn, R. Guha, M. Ferrer, C. Klumpp-Thomas, S. Michael, C. McKnight, P. Minhas, Z. Itkin, E. H. Raabe, L. Chen, R. Ghanem, A. C. Geraghty, L. Ni, K. I. Andreasson, N. A. Vitanza, K. E.Warren, C. J. Thomas, M. Monje, Therapeutic strategies for diffuse midline glioma from high-throughput combination drug screening. Sci. Transl. Med. 11, (2019).
[2] T. M. Yamamoto, A. McMellen, Z. L. Watson, J. Aguilera, R. Ferguson, E. Nurmemmedov, T. Thakar, G. L. Moldovan, H. Kim, D. M. Cittelly, A. M. Joglar, E. P. Brennecke, H. Wilson, K. Behbakht, M. J. Sikora, B. G. Bitler, Activation of Wnt signaling promotes olaparib resistant ovarian cancer. Mol. Carcinog. 58, 1770 - 1782 (2019).
PROTOCOL TABLE (as described by Inglese J, Shamu CE and Guy RK. 2007)
SEQUENCE No. (e.g., 1, 2, 3, etc.); […] (e.g., Cells, Incubation, Reagent, etc.); VALUE; DESCRIPTION.
1; Compounds; 20nL; 1536-well white tissue culture-treated plates.
2; Cells; 5 uL; PEO1, PEO4, and PEO1/OlaR cells at 600 cells per well.
3; Incubation; 96 hr; 37C, 95% humidity, 5% CO2.
4; Reagent; 3 uL; CellTiter-Glo (Promega).
5; Incubation; 15 min; room temperature.
6; Detection; Luminescence, PHERAstar (BMG Labtech) plate reader.
NOTES (numbers refer to Sequence numbers above)
1. MIPE 5.0 compounds were acoustically dispensed by Echo Acoustic Liquid Handler (Beckman Coulter Life Sciences). Each compound was plated at an 11-point concentration range with 1:3 dilution. Bortezomib, a proteasome inhibitor (final concentration, 20 uM), was used as a positive.
2. PEO1, PEO4, and PEO1/OlaR were trypsinized and dispensed in 5 uLof growth medium using a Multidrop Combi dispenser at a density of 600 cells per well to allow compounds to be present during the exponential growth phase.
3. Plates were incubated for 96 hours at standard incubator conditions and covered by a stainless steel gasketed lid to prevent evaporation.
4. Three microliters of CellTiter-Glo (Promega) were added to each well.
5. Plates were incubated at room temperature for 15 min with a stainless-steel lid in place.
6. Luminescence readings were taken using PHERAstar (BMG Labtech). […]
(In general: qHTS replaces the single test concentration by a dilution series.)

The mark [1] stands for this setting: measured here: PEO1 parental Z-AUC.

Where “and” joins values, the source holds several entries; their conditions need not be identical. Equal entries are not always repeated. Calls of active or inactive are those of the source. The call rests on the fitted dose curve.
Potency means the concentration at half of the fitted maximal effect.

Turning to `CCN1CCN(Cc2ccc(NC(=O)Nc3ccc(Oc4cc(NC)ncn4)cc3)cc2C(F)(F)F)CC1`, the Potency is 4.9 µM (active). Besides, the Z-AUC under setting [1] was -1.75. In addition, the Z-AUC (measured here: PEO4 Z-AUC) was -1.71.
The matching figures for `NC[C@@](O)(c1ccc(Cl)cc1)c1ccc(-c2cn[nH]c2)cc1`: 13.8 µM (active), -1.09 and -1.28.
The matching figures for `CC(C)c1cc(CNc2nc(Nc3cc(C4CC4)[nH]n3)cc(N3CCN(C)CC3)n2)on1`: 0.549 µM (active), -1.91 and -2.1.
`Cc1cccc(Oc2cnc(=O)[nH]c2)c1`: the Z-AUC is -0.692 (inactive). The Z-AUC under setting [1] is -0.81. Further, the Z-AUC (measured here: PEO4 Z-AUC) was -0.687.
As to `C[C@H]1Oc2cc(cnc2N)-c2c(nn(C)c2C#N)CN(C)C(=O)c2ccc(F)cc21`, the Z-AUC is 0.784 (inactive) and 2.21 (inactive). Besides, the Z-AUC under setting [1] was -0.00425 and 0.761. Moreover, the Z-AUC (measured here: PEO4 Z-AUC) is -0.356 and 0.596.
In the case of `Cc1ccc(-c2ccc3c(ccc4sc5c(c43)NC[C@@H](C)NC5=O)n2)cn1`, the Z-AUC was -0.119 (inactive). The Z-AUC under setting [1] is 0.305. The Z-AUC (measured here: PEO4 Z-AUC) is -0.383.
For the compound `CC1=C(CO)C(=O)O[C@@H]([C@@H](C)[C@H]2CC[C@H]3[C@@H]4C[C@H]5O[C@]56[C@@H](O)C=CC(=O)[C@]6(C)[C@H]4CC[C@]23C)C1`, the Z-AUC is -1.4 (inactive). Further, the Z-AUC under setting [1] is -1.83. The Z-AUC (measured here: PEO4 Z-AUC) is -1.49.
As for `O=C(c1ccc(/C=C/c2n[nH]c3ccccc23)cc1)N1CCNCC1`, the Z-AUC was -0.885 (inactive). For the same compound, the Z-AUC under setting [1] is -0.223. For the same compound, the Z-AUC (measured here: PEO4 Z-AUC) was -0.438.
The matching figures for `CN1CCN(C2CCC(n3cc(-c4ccc(Oc5ccccc5)cc4)c4c(N)ncnc43)CC2)CC1` (configuration not stated): -1.03 (inactive), -1.14 and -0.439.
The matching figures for `CCS(=O)(=O)N1CCN(c2ccc(Nc3ncc(C(N)=O)c(NC4CC4)n3)cc2)CC1`: 0.319 (inactive), -0.223 and -0.0452.
The matching figures for `Cc1ccc([N+](=O)[O-])cc1S(=O)(=O)N(C)/N=C/c1cnc2ccc(Br)cn12`: -2.4 (inactive), -2.53 and -2.56.
On to `O=C(NCc1cccc(O)c1)Nc1nc(-c2ccncc2)cs1`, for which the Z-AUC was -0.136 (inactive). Also, the Z-AUC under setting [1] turned out to be 0.195. Besides, where the note is “measured here: PEO4 Z-AUC”, the Z-AUC is -0.295.
The matching figures for `C[C@@H]1CCN(C(=O)N2CCCC2)C[C@@H]1N(C)c1ncnc2[nH]ccc12`: -0.093 (inactive), 0.799 and 1.07.
For `CC(C)(C)C(=O)CN1C(=O)[C@H](NC(=O)Nc2cccc(C(=O)O)c2)CN(C2CCCCC2)c2ccccc21`, the Z-AUC was 1.75 (inactive). Also, the Z-AUC under setting [1] stood at 1.32. Further, where the note is “measured here: PEO4 Z-AUC”, the Z-AUC worked out at 1.22.
